Inconclusive results are not listed. Active and inactive are the calls of the source. Calls come from the whole dose curve; as a rule, active = well fitted curve in the direction sought with a large enough effect; inconclusive = small, poorly fitted or top-dose-only effect, or effect the other way, or another doubt; inactive = no such curve, though single readings can be large or run the other way.
Biological target: Amyloid-beta precursor protein (Homo sapiens) (UniProt P05067)
Assay: Assay for Inhibitors of the fibrillization of the Beta-Amyloid Protein Fragment, A-beta 1-42
Conditions: A-beta 1-42 fibrillization, ThT fluorescence, 4 h; series mostly up to 80 µM; activity, positive = inhibition: at the top concentration
Excerpt: NIH Molecular Libraries Probe Production Network [MLPCN] NIH Chemical Genomics Center [NCGC] MLPCN Grant: X01 MH083262-01 Assay Provider: Carlo Ballatore, University of Pennsylvania NCGC Assay Overview: The microtubule-associated protein tau is an abundant protein in the axons of neurons that stabilizes microtubules. With its ability to modulate microtubule dynamics, tau contributes directly or indirectly, to key structural and regulatory cellular functions. Particularly important is the influence tau exerts on axonal transport, which allows signaling molecules, trophic factors and other essential cellular constituents to travel along the axons. Under pathological conditions, tau becomes sequestered into insoluble aggregates called neurofibrillary tangles. This phenomenon is believed to have pathological consequences by promoting axonal transport deficits that ultimately lead to synaptic dysfunction and neuronal loss. Beta-amyloid protein undergoes a similar type of aggregation as tau and is implicated in the pathology of Alzheimer's disease. To examine the selectivity of tau fibrillization inhibitors, compounds were tested in an in vitro assay for fibrillization of the beta-amyloid fragment, A-beta 1-42. Crystal, A. S., Giasson, B. I., Crowe, A., Kung, M. P., Zhuang, Z. P., Trojanowski, J. Q., and Lee, V. M. Y. (2003) Journal of Neurochemistry 86, 1359-1368.
NCGC Assay Protocol Summary: Synthetic A-beta 1-42 aliquots were reconstituted to 2 mg/ml in DMSO and then diluted to 15 uM in 25 mM Tris, pH 7.0 buffer to which test compound was added at 50 uM final concentration, or at several concentrations ranging from 0.16-40 uM. The reaction mixtures were dispensed at 25 ul/well into a 384-well plate and then incubated at 37 C for 4 hrs. Upon completion of the reaction, 25 ul of 25 uM ThT was added to each well followed by ThT fluorescence readings as described above for K18PL.

Amyloid-beta precursor protein (Homo sapiens), sequence (P05067 whole entry, looked up, the tested form may be a part): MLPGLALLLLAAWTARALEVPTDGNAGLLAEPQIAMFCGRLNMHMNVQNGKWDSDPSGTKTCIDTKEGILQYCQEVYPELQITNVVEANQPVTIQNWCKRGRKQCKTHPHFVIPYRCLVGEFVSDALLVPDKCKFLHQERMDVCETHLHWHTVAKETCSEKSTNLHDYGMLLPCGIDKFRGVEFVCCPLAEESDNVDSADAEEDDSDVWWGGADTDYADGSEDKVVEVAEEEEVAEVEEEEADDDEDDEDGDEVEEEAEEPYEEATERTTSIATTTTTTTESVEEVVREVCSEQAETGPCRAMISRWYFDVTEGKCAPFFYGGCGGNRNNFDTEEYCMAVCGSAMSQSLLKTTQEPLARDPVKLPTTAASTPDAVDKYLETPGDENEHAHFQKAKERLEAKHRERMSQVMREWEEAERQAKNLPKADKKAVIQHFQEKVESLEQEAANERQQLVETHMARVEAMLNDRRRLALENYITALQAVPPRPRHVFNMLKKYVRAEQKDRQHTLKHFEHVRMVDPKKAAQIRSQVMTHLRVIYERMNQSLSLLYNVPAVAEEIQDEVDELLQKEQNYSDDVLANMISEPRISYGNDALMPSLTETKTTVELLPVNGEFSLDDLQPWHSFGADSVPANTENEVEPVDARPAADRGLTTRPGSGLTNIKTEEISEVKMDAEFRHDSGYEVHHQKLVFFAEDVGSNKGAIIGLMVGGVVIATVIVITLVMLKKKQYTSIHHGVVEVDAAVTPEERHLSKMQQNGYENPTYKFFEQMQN

| SMILES | activity, positive = inhibition |
| --- | --- |
| CCOC(=O)c1nn(-c2ccc(C)c(C)c2)c(=O)c2c(N)scc12 | -17.1% (inactive) |
| Nc1scc2c(C(=O)N3CCOCC3)nn(-c3ccccc3)c(=O)c12 | 5.25% (inactive) |
| CCOC(=O)c1nn(-c2ccccc2F)c(=O)c2c(N)scc12 | 5.98% (inactive) |
| COc1ccc(-n2nc(C(=O)O)c3csc(N)c3c2=O)cc1 | 7.71% (inactive) |
| Nc1scc2c(CO)nn(-c3ccccc3)c(=O)c12 | -12.8% (inactive) |
| O=S(=O)(c1ccc2c(c1)OCCO2)N1CCN(c2nc(-c3ccccc3)nc3ccccc23)CC1 | -8.26% (inactive) |
| CC(=O)Nc1sc(C)c2cnn(-c3ccccc3)c(=O)c12 | 27.7% (inactive) |
| NC(=O)c1nn(-c2ccccc2)c(=O)c2c(N)scc12 | -7.43% (inactive) |
| COc1ccc(NC(=O)CSc2nnc(CCC(=O)Nc3ccc(C)c(Cl)c3)n2C)cc1 | -21.2% (inactive) |
| CCOC(=O)c1nn(-c2ccccc2)c(=O)c2c(N)scc12 | 2.97% (inactive) |
| Nc1nn(-c2ccccc2)c(=O)c2c(N)scc12 | -16.8% (inactive) |
| Cc1ccc(S(=O)(=O)N2CCN(c3nc(-c4ccccc4)nc4ccccc34)CC2)cc1 | -11.6% (inactive) |
| CCOC(=O)c1ccc(-n2nc(C(=O)OCC)c3csc(N)c3c2=O)cc1 | -0.14% (inactive) |
